The results in this text go back to PubChem BioAssay (NCATS).

Values joined by “and” are separate entries in the source; they are usually repeats but may differ in a detail not shown here. Identical values can stand only once. Results filed as inconclusive are left out. Unmarked numbers belong to inactive results. Active and inactive are the calls of the source. Unless noted, calls follow the shape of the dose curve; as a rule, active = well fitted curve in the direction sought with a large enough effect; inconclusive = small, poorly fitted or top-dose-only effect, or another doubt; inactive = no such curve, though single readings can be large; an effect the other way counts as inactive or inconclusive.

By viability is commonly meant a read-out of living cells in per cent, often relative to untreated cells.

Assay [1] has as its target Cellular tumor antigen p53 (Homo sapiens) (UniProt P04637). Briefly: Primary qHTS for small molecule compounds that upregulate eGFP-tagged delta133p53alpha (in N-terminal) cells. (AID 2060322).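 Also: cells pre-induced with doxycycline then dosed without doxycycline; 0% = DMSO vehicle and 100% = reference activator; nearly all actives have a fitted effect of over 75% in size.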 Particulars: NCI-H358 eGFP-delta133p53alpha fluorescence, 24 h; activation: active compounds read high. In outline: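 NCI-H358 cells pre-induced 24 h with 10 ng/ml doxycycline for eGFP-delta133p53alpha, plated dox-free and exposed 24 h at 37C to titrated compounds. Fixed, Hoechst-stained; gated GFP peak intensity by laser scanning cytometry, normalized to DMSO (0%) and 57.5 uM 5-azacytidine (100%).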
(In general: Quantitative high-throughput screening tests each substance at several concentrations.)

The nature of assay [2]: BET inhibitor-based combinations targeting novel dependencies in MECOM-rearranged (r) AML: HNT-34 cell line (AID 2202234). Also: nearly all actives have a fitted effect of over 35% in size. Also: potency is read from the fitted curve at half-maximal effect. The following applies: HNT-34 AML viability, CellTiter-Glo luminescence, 48 h; series mostly up to 46 µM. In outline:
(§1)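 Cells at 500/well were exposed for 48 hr to MIPE v5.0 drugs as 11-point dose curves. Viability was read by CellTiter-Glo luminescence and normalized to DMSO and empty-well controls. Activity was expressed as AUC and per-cell-line Z-AUC.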
(In ATP-based viability assays light output follows the ATP content of the culture.)

Assay [3] can be described thus: BET inhibitor-based combinations targeting novel dependencies in MECOM-rearranged (r) AML: UCSD-AML1 cell line (AID 2202235). Also: nearly all actives have a fitted effect of over 40% in size. Also: potency is read from the fitted curve at half-maximal effect. Particulars: UCSD-AML1 AML cells viability, CellTiter-Glo, 48 h; series mostly up to 46 µM. In outline: as §1
Assay [4] has as its target Cellular tumor antigen p53 (Homo sapiens) (UniProt P04637). Briefly: Primary qHTS for small molecule compounds that upregulate eGFP-tagged delta133p53alpha (in C-terminal) cells. (AID 2060324). Also: potency is read from the fitted curve at half-maximal effect. The following applies: NCI-H358 delta133p53alpha-eGFP (C-terminal tag), GFP fluorescence imaging, 24 h; series mostly up to 57.5 µM. In short, it runs like this: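 Read-out: gated-cell GFP peak intensity (laser scanning cytometer), plate-normalized with DMSO as 0% activity, after 24 h compound exposure at 37C. Cells were C-terminal eGFP-tagged delta133p53alpha NCI-H358, doxycycline-induced (100 ng/ml, 24 h) before plating.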

Assay [5] addresses Aldehyde dehydrogenase, mitochondrial (Homo sapiens) (UniProt P05091). Briefly: qHTS for Inhibitors of the Aldehyde Dehydrogenase Family (ALDH2) Validation screens (AID 2061302; active = well fitted inhibition curve with a large enough effect; title and protocol of this record describe different tests; also: potency is read from the fitted curve at half-maximal effect). The following applies: ALDH inhibition qHTS; series mostly up to 42.6 µM.
For assay [6] the target is unchanged. The assay can be described thus: qHTS for Inhibitors of the Aldehyde Dehydrogenase Family (ALDH2) Confirmatory screens (AID 2061303; active = well fitted inhibition curve with a large enough effect; title and protocol of this record describe different tests; also: nearly all actives have a fitted effect of over 45% in size; also: potency is read from the fitted curve at half-maximal effect). The following applies: ALDH inhibition qHTS; series mostly up to 45.4 µM.
A short description of assay [7]: qHTS for Inhibitors of the Aldehyde Dehydrogenase Family (ALDH1A2, ALDH1A3, ALDH2, ALDH3A1) (AID 2061307). Also: nearly all actives have a fitted effect of over 50% in size. The following applies: ALDH inhibition qHTS; series mostly up to 50.3 µM.
In assay [8] the target is Aldehyde dehydrogenase, mitochondrial (Homo sapiens) (UniProt P05091). The assay can be described thus: qHTS for Inhibitors of the Aldehyde Dehydrogenase Family (ALDH2) Primary screen (AID 2061308). Also: nearly all actives have a fitted effect of over 55% in size. Also: potency is read from the fitted curve at half-maximal effect. Particulars: ALDH2 enzyme inhibition qHTS, 1536-well; series mostly up to 56 µM.
Assay [9] concerns the target Retinaldehyde dehydrogenase 3 (Homo sapiens) (UniProt P47895). Briefly: qHTS for Inhibitors of the Aldehyde Dehydrogenase Family (ALDH1A3) Confirmatory screens (AID 2061311). Also: nearly all actives have a fitted effect of over 60% in size. Also: potency is read from the fitted curve at half-maximal effect. Particulars: ALDH inhibition qHTS; series mostly up to 46 µM.
Assay [10] has as its target Retinal dehydrogenase 2 (Homo sapiens) (UniProt O94788). The assay can be described thus: qHTS for Inhibitors of the Aldehyde Dehydrogenase Family (ALDH1A2) Confirmation screens (AID 2061314). Also: nearly all actives have a fitted effect of over 65% in size. Also: potency is read from the fitted curve at half-maximal effect. The following applies: ALDH1A2 enzyme inhibition qHTS confirmation; series mostly up to 45.9 µM.
For assay [11], the target named is Aldehyde dehydrogenase 1A1 (Homo sapiens) (UniProt P00352). The assay can be described thus: qHTS for Inhibitors of the Aldehyde Dehydrogenase Family (ALDH1A1) Confirmatory screens (AID 2061316). Also: nearly all actives have a fitted effect of over 65% in size. Also: potency is read from the fitted curve at half-maximal effect. The following applies: ALDH inhibition qHTS; series mostly up to 47.3 µM.
A short description of assay [12]: BET inhibitor-based combinations targeting novel dependencies in MECOM-rearranged (r) AML: SET-2 cell line (AID 2202231). Also: nearly all actives have a fitted effect of over 35% in size. Also: potency is read from the fitted curve at half-maximal effect.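 As to viability: plate controls were DMSO treated cells for no effect and wells without cells for full effect.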 The following applies: SET-2 AML cells viability, CellTiter-Glo luminescence, 48 h; viability: active compounds read low, concentration not given here. In short, it runs like this:
(§2)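 AML cell lines seeded at 500 cells/well, treated with 11-point dose curves for 48 h. Viability by CellTiter-Glo luminescence, normalised to DMSO and empty wells; activity expressed as AUC and per-cell-line Z-transformed AUC.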

The nature of assay [13]: BET inhibitor-based combinations targeting novel dependencies in MECOM-rearranged (r) AML: OCI-AML3 cell line (AID 2202232). Also: nearly all actives have a fitted effect of over 35% in size. Also: potency is read from the fitted curve at half-maximal effect. Particulars: CellTiter-Glo luminescence, 48 h; Potency: OCI-AML3 viability; series mostly up to 46 µM. In short, it runs like this: as §2
Assay [14] can be described thus: BET inhibitor-based combinations targeting novel dependencies in MECOM-rearranged (r) AML: MV-4-11 cell line (AID 2202233). Also: nearly all actives have a fitted effect of over 45% in size. Also: potency is read from the fitted curve at half-maximal effect. The following applies: MV-4-11 AML viability, CellTiter-Glo luminescence, 48 h; series mostly up to 46 µM. In short, it runs like this: as §1
A short description of assay [15]: BET inhibitor-based combinations targeting novel dependencies in MECOM-rearranged (r) AML: AML-191 cell line (AID 2202236; also: nearly all actives have a fitted effect of over 35% in size; also: potency is read from the fitted curve at half-maximal effect). The following applies: AML-191 viability, CellTiter-Glo luminescence, 48 h; series mostly up to 46 µM. In short, it runs like this: as §2
A short description of assay [16]: BET inhibitor-based combinations targeting novel dependencies in MECOM-rearranged (r) AML: AML-194 cell line (AID 2202237; also: nearly all actives have a fitted effect of over 40% in size; also: potency is read from the fitted curve at half-maximal effect). Particulars: AML-194 (MECOM-r AML) viability, CellTiter-Glo, 48 h; series mostly up to 46 µM. In outline:
as §2

For assay [17], the target named is Retinaldehyde dehydrogenase 3 (Homo sapiens) (UniProt P47895). The assay can be described thus: qHTS for Inhibitors of the Aldehyde Dehydrogenase Family (ALDH1A3) Validation screen (AID 2061312). Also: % is scaled to controls: 0 for no effect and ±100 for the full control effect; nearly all actives have a fitted effect of over 45% in size. The following applies: ALDH1A3 enzyme inhibition qHTS validation, fluorescence; series mostly up to 84.7 µM.
Assay [18] shares this target. The assay can be described thus: qHTS for Inhibitors of the Aldehyde Dehydrogenase Family (ALDH1A3) Primary screen (AID 2061315).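 Also: plate controls were DMSO vehicle for no effect and reference inhibitor for full effect.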 Particulars: ALDH inhibition qHTS; series mostly up to 56 µM.

Chain of Cellular tumor antigen p53 (Homo sapiens) (P04637 whole entry, looked up): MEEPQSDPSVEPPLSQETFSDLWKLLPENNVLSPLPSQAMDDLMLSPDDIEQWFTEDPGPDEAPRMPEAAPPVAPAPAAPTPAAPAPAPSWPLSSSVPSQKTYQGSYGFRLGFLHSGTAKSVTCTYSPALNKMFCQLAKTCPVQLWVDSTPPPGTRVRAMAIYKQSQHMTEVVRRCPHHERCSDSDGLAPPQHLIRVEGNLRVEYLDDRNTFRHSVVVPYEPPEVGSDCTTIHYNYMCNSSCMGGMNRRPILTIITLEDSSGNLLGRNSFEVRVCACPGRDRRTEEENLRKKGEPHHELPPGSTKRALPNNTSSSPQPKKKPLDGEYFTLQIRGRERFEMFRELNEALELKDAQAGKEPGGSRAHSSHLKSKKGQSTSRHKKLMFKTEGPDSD

Regarding `CN[C@@H](C)C(=O)N[C@H]1CCCC[C@H]2CC[C@@H](C(=O)N[C@@H](c3ccccc3)c3cn(CCCCc4ccc(CCCCn5cc([C@@H](NC(=O)[C@@H]6CC[C@@H]7CCCC[C@H](NC(=O)[C@H](C)NC)C(=O)N76)c6ccccc6)nn5)cc4)nn3)N2C1=O`, the activation in assay [1] was 16.4%. Also, the Potency entry in [2] was “inactive”. For the same compound, the Potency in assay [3] is 3.7 nM (active).
Take `CC(C)N(CCC(=O)c1ccc2ccccc2c1)Cc1ccccc1`: the Potency in assay [4] was 23.9 µM (active); in [5], 355 nM (active) and 2.51 µM (active); in [6] it was 3.16 µM (active); in assay [7], 0.0127 µM (active); in assay [8], 251 nM (active); in assay [9], 283 nM (active). The Potency in [10] is 56.5 nM (active); in assay [11] it was 44.9 nM (active); in assay [12], 8.33 µM (active); in assay [13] it was 4.17 µM (active); in assay [14] it was 2.09 µM (active); in assay [2], 5.25 µM (active). Also, the results for the Potency in assay [3], in assay [15] and in assay [16] were 4170 nM (active), 6.61 µM (active) and 7.42 µM (active), respectively.
As to `CCCCCCCCCCCCCCCCCCOC[C@H](COP(=O)([O-])OCC[N+](C)(C)C)OC`, the Potency entry in [4], in [5] and in assay [17] was “inactive” throughout.
As to `S=C(S)OC1CC2CC1C1CCCC21` (stereo unspecified), the Potency entry in assay [4], in assay [5] and in assay [17] was “inactive” each time.
As for `O=C(O)c1ccccc1Nc1cccc(OCc2ccc3ccccc3n2)c1`, the Potency entry in assay [4], in assay [5] and in assay [17] was “inactive” in each case. Also, the Potency in assay [7] was 7.98 µM (active).
Turning to `N[C@H](C(=O)O)[C@H](O)C(=O)O`, the Potency entry in [4], in assay [5], in assay [6], in assay [7], in assay [9] and in assay [11] was “inactive” in each case.
Consider `CC(=O)NC[C@H]1CN(c2ccc(N3CCOCC3)c(F)c2)C(=O)O1`, for which the Potency result in assay [4], in assay [5], in [8], in assay [17], in [18] and in assay [13] was “inactive” in each case. Further, the Potency entry in assay [14], in assay [2], in [3] and in assay [15] was “inactive” in each case. Besides, in assay [12], the viability is 105%.
Take `O=S(=O)(c1cccc2c(I)cccc12)N1CCCNCC1`: the Potency result in [4], in assay [5], in [7], in assay [10], in [14] and in assay [3] was “inactive” each time. Further, the Potency result in assay [15] and in assay [16] was “inactive” throughout. In assay [13], the Potency was 20.9 µM (active).
In the case of `CC(N)C(=O)OC(C)(C)Cc1ccc(Cl)cc1` (stereo unspecified), the Potency entry in assay [4], in assay [5] and in assay [17] was “inactive” each time.
With `S=C(S)N1CCCC1`, the Potency was 15.1 µM (active) in assay [4] and 3.16 µM (active) in assay [5].
`CCCc1nn(C)c2c(=O)[nH]c(-c3cc(S(=O)(=O)N4CCN(C)CC4)ccc3OCC)nc12`: the Potency entry in [4], in assay [5], in [8], in assay [17], in assay [18] and in assay [13] was “inactive” in each case. Further, the Potency result in assay [14], in assay [2], in assay [3], in [15] and in assay [16] was “inactive” each time. In addition, in assay [12], the viability is 114%.
In the case of `O=C(c1ccc(F)cc1)C1CCN(CCn2c(=O)[nH]c3ccccc3c2=O)CC1`, the Potency entry in assay [4], in assay [5], in assay [8], in [17] and in assay [18] was “inactive” each time.
